ALR H2O2 inh: inhibitors of human ALR sulfhydryl oxidase, primary screen, biochemical, H2O2 detection, HRP-luminol luminescence, single point; FAD-linked sulfhydryl oxidase ALR (Homo sapiens), P55789; purified ALR, DTT oxidation; inhibition, % (no concentration beside the values); 3.8% of 290,000 active; AID 485317, 2010;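 active = mean replicate inhibition above about 79%, with every replicate also reaching it, limit read from the data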
Target sequence (P55789 whole entry, looked up): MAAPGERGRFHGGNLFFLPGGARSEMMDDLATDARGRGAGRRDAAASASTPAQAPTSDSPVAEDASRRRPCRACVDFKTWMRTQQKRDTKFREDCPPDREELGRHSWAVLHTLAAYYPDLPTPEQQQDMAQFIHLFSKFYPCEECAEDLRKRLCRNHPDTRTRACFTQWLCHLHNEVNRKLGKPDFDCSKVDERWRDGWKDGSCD
A1 inh: caspase 3/7 activation in MEF A1-2A-BIM cells, primary screen, A1 inhibitor project, cell-based, luminescence, HTS; Caspase-Glo 3/7 luminescence, 3 h; percent of clofoctol response, vehicle zero; caspase activation, % (concentration not given with the values); 0.066% of 330,000 active; AID 2462, 2010;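 active = over half of replicate activation scores above 10%, or exactly half above 10 with the replicate mean above 10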
VLA-4 inh: inhibition in human VLA-4 binding assay, primary screen, VLA-4 allosteric modulator project, MLPCN library, flow cytometry, VLA-4 expressing cells | inhibition, % (about 7 µM as worked out from the volumes in the protocol) | Integrin alpha-4 (Homo sapiens), P13612 | 0.2% of 330,000 active | AID 2557, 2010 | ligand binding flow cytometry; in the data active = inhibition above about 50%
AHR act: AHR activators, primary screen, cell-based, luminescence, luciferase reporter, human; Aryl hydrocarbon receptor (Homo sapiens), P35869; activation, % at 5 µM; 2.5% of 320,000 active; AHR-responsive luciferase reporter cells; in the data active = activation above about 47%
SUMO Mot1 rescue: yeast Mot1-301 growth rescue at high temperature, primary screen, SUMOylation pathway inhibitor project, S. cerevisiae, ATP luminescence, 38.5C; 1% of 320,000 active; AID 2716, 2010; growth rescue, % at 18.8 µM; S. cerevisiae Mot1-301 growth rescue; percent above DMSO median, 100 means doubled;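 active = every valid replicate shows activation above 250% relative to neutral control wells; inactive = the rest, any valid replicate at or below 250%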
Efflux pump mplx: inhibitors of Candida efflux pumps in yeast, primary screen, S. cerevisiae, Nile Red, multiplex; S. cerevisiae Candida pump triplex; inhibition, % at 10 µM; 0.44% of 330,000 active;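 active = plate passing quality check with inhibition over a set limit, or well fluorescence over plate mean plus 4 SD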;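 also: Nile Red retained in pooled yeast measured as flow cytometry median fluorescence; higher means more Nile Red kept so more efflux inhibition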
Cmpd fluor yeast: counter-screen for efflux pump inhibitors: compound fluorescence; shares compounds with Efflux pump mplx; S. cerevisiae AD/pABC3, flow cytometry; fluorescence ratio to DMSO, % at 10 µM; 4% of 1,700 active;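 active = fluorescence ratio to DMSO above its plate's cutoff, the plate mean ratio plus 5 SD, cut at about 210% in these data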;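 also: unstained yeast with no Nile Red so the signal is compound autofluorescence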
CaMdr1 efflux inh: inhibitors of Candida albicans Mdr1 efflux, confirmation, flow cytometry, singleplex, Cherry Pick1 set | shares compounds with Efflux pump mplx | S. cerevisiae AD/CaMDR1, Nile Red efflux | inhibition, % at 10 µM | 1% of 1,700 active; in the data active = inhibition above about 26%;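 also: higher means more Nile Red retained so more efflux inhibition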
CaCdr2 efflux inh: inhibitors of Candida albicans Cdr2 efflux pump, confirmation, S. cerevisiae AD/CaCDR2, flow cytometry, cherry pick 1, singleplex. Nile Red retention ratio vs DMSO, % at 10 µM. 4% of 1,700 active. shares compounds with Efflux pump mplx. Nile Red retention. AID 588520, 2011; in the data active = Nile Red retention ratio vs DMSO above about 190%;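 also: higher ratio means more blocking of Cdr2 efflux of the dye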
Cdr1 pump inh: inhibitors of Candida albicans Cdr1 efflux pump, confirmation, S. cerevisiae AD/CaCDR1, flow cytometry, cherry pick 1, singleplex. shares compounds with Efflux pump mplx. Nile Red efflux. inhibition, % at 10 µM. 1% of 1,700 active. AID 588522, 2011;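 active = inhibition above the screen-wide mean plus twice its standard deviation, cut at about 32% in these data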
Of the large screens only hits and unclear results are named; the others gave an inactive call (follow-up assays come after a bar, where shown). Hits are enriched below; roughly 7.2% of the tested compounds scored in any of these assays.

CN(CCO)c1nc2c(c(=O)n(Cc3ccc(Cl)cc3)c(=O)n2C)n1C	none
COc1cccc(/C=N/NC(=O)C(C)Sc2ccccc2)c1 (centres undefined)	none
Cc1onc(-c2ccccc2Cl)c1C(N)=O	none
Cc1ccc(N/C=C2\CCCCC2=O)nc1	none
O=C(CN1C(=O)CC(c2ccco2)Sc2ccccc21)Nc1ccc2c(c1)OCCO2 (centres undefined)	Efflux pump mplx 0.7 | Cmpd fluor yeast inactive | CaMdr1 efflux inh inactive | CaCdr2 efflux inh inactive | Cdr1 pump inh inactive
CC(C)C(=O)NNC(=O)CC(=O)Nc1ccccc1C(=O)O	none
COc1cc(N)c(Br)cc1C(=O)O	Efflux pump mplx 0.7 | Cmpd fluor yeast inactive | CaMdr1 efflux inh inactive | CaCdr2 efflux inh inactive | Cdr1 pump inh inactive
C[C@@]12C(=O)Nc3cc(Cl)ccc3C(=O)N1[C@H]1c3cc(Cl)ccc3OC[C@@H]1[C@@H]2c1ccccc1	none | Cmpd fluor yeast inactive | CaMdr1 efflux inh inactive | CaCdr2 efflux inh inactive | Cdr1 pump inh inactive
COc1ccc(/C=C2/C(=O)N(c3ccccc3)N=C2C)cc1	none
CCC(C)(C)NC(=O)C(c1ccccc1F)N(C(=O)c1ccn[nH]1)c1ccccc1 (centres undefined)	Efflux pump mplx 0.4 | Cmpd fluor yeast inactive | CaMdr1 efflux inh inactive | CaCdr2 efflux inh inactive | Cdr1 pump inh inactive
CNC(=O)CSc1nc2cccnc2n1-c1ccc(F)cc1	none (no result: AHR act)
CCCCc1ccc(-c2csc(/C(C#N)=C\c3ccco3)n2)cc1	ALR H2O2 inh 84, Efflux pump mplx 0.6 | Cmpd fluor yeast inactive | CaMdr1 efflux inh inactive | CaCdr2 efflux inh inactive | Cdr1 pump inh inactive
COc1ccc(C2c3ccc4ccccc4c3Oc3ncn(CCN4CCOCC4)c(=N)c32)cc1 (centres undefined)	Efflux pump mplx 1.0 | Cmpd fluor yeast inactive | CaMdr1 efflux inh inactive | CaCdr2 efflux inh inactive | Cdr1 pump inh inactive
COC(=O)c1ccc(CNC(=O)COC(=O)CCC2CCCC2)cc1	Efflux pump mplx 16.6 | Cmpd fluor yeast inactive | CaMdr1 efflux inh inactive | CaCdr2 efflux inh inactive | Cdr1 pump inh inactive
N#Cc1cccc(NC(=O)CCNC(=O)c2ccccc2Cl)c1	none
Cc1c2cnn(-c3ccccc3)c(=O)c2c(C)n1CCCC(=O)N1CCN(C2CCCCC2)CC1	none
O=C(Cc1ccc(Cl)cc1)c1c[nH]c(C(=O)NCCCn2ccnc2)c1	Efflux pump mplx 0.6 | Cmpd fluor yeast inactive | CaMdr1 efflux inh inactive | CaCdr2 efflux inh inactive | Cdr1 pump inh inactive
CC(C)(C)[C@H]1COC(=O)[C@H](NC(=O)OCC2c3ccccc3-c3ccccc32)C/C=C\C[C@@H](CC(=O)N(CCO)Cc2ccccc2)C(=O)N1	none
COC(=O)c1ccc(CSc2nc3ccccc3c(=O)n2C)o1	ALR H2O2 inh inconclusive
Cc1ccnn1Cc1cc(C(=O)O)c2ccccc2n1	none
CN1CCN(Cc2cc(Cl)c3cccnc3c2OC(=O)c2cccs2)CC1	Efflux pump mplx 11 | Cmpd fluor yeast inactive | CaMdr1 efflux inh inactive | CaCdr2 efflux inh inactive | Cdr1 pump inh inactive
